# Reference: PubChem BioAssay AID1159580 (chemical genetic matrix, 2015)
# In all, about 5,500 compounds went through this assay and about 2,000 (36%) were called active. Roughly 18% stayed inconclusive and do not appear here. The list shows a part of the results. Values without a mark were called inactive. Cut-off read from the data, not from the text of the source: active = normalized growth mostly below about 0.91 (no sharp cut-off); inconclusive = no clear call, values can overlap the other calls; inactive = mostly above about 0.92.
# Assay: chemical genetic growth profiling, strain panel (AID 1159580);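 note: tested at 20 µM; growth read once vehicle control cultures reached saturation at 30 °C; 1 = growth at the plate median or of vehicle wells; lower values mean less growth of the strain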
# Details: growth OD
compound,measurement,setting,value
CCC(Cc1c(I)cc(I)c(N)c1I)C(=O)O (stereo unspecified),normalized growth,"S. cerevisiae deletion strains, locus YKL009W, strain mrt4, stronger effect = lower value",0.974
same,normalized growth,"S. cerevisiae deletion strains, locus YKL068W, stronger effect = lower value",0.986
same,normalized growth,"S. cerevisiae deletion strains, locus YKL085W, strain MDH1 (second series), stronger effect = lower value",0.982
same,normalized growth,"S. cerevisiae deletion strains, locus YKL085W, strain MDH1, stronger effect = lower value",0.982
same,normalized growth,"S. cerevisiae deletion strains, locus YKL160W, strain elf1, stronger effect = lower value",0.961
same,normalized growth,"S. cerevisiae deletion strains, locus YKL190W, strain CNB1, stronger effect = lower value",1
same,normalized growth,"S. cerevisiae deletion strains, locus YKR001C, strain vps1, stronger effect = lower value",0.996
same,normalized growth,"S. cerevisiae deletion strains, locus YKR026C, strain gcn3, stronger effect = lower value",0.946
same,normalized growth,"S. cerevisiae deletion strains, locus YKR091W, strain srl3, stronger effect = lower value",0.941
same,normalized growth,"S. cerevisiae deletion strains, locus YLL001W, strain dnm1, stronger effect = lower value",0.977
same,normalized growth,"S. cerevisiae deletion strains, locus YLL026W, stronger effect = lower value",0.96
same,normalized growth,"S. cerevisiae deletion strains, locus YLL041C, strain sdh2, stronger effect = lower value",0.954
same,normalized growth,"S. cerevisiae deletion strains, locus YLR027C, strain aat2, stronger effect = lower value",0.964
same,normalized growth,"S. cerevisiae deletion strains, locus YLR039C, strain RIC1, stronger effect = lower value",0.933
same,normalized growth,"S. cerevisiae deletion strains, locus YLR058C, strain SHM2, stronger effect = lower value",1
same,normalized growth,"S. cerevisiae deletion strains, locus YLR102C, strain apc9, stronger effect = lower value",0.999
same,normalized growth,"S. cerevisiae deletion strains, locus YLR113W, strain HOG1, stronger effect = lower value",0.127 (active)
same,normalized growth,"S. cerevisiae deletion strains, locus YLR221C, strain rsa3, stronger effect = lower value",0.876 (active)
same,normalized growth,"S. cerevisiae deletion strains, locus YLR258W, strain gsy2, stronger effect = lower value",0.909 (active)
same,normalized growth,"S. cerevisiae deletion strains, locus YLR262C, strain YPT6 (second series), stronger effect = lower value",0.698 (active)
same,normalized growth,"S. cerevisiae deletion strains, locus YLR262C, strain YPT6, stronger effect = lower value",0.936
same,normalized growth,"S. cerevisiae deletion strains, locus YLR268W, strain sec22, stronger effect = lower value",1
same,normalized growth,"S. cerevisiae deletion strains, locus YLR320W, strain mms22, stronger effect = lower value",0.873 (active)
same,normalized growth,"S. cerevisiae deletion strains, locus YLR330W, strain CHS5, stronger effect = lower value",0.999
same,normalized growth,"S. cerevisiae deletion strains, locus YLR342W, strain FKS1 (second series), stronger effect = lower value",1
same,normalized growth,"S. cerevisiae deletion strains, locus YLR342W, strain FKS1, stronger effect = lower value",0.944
same,normalized growth,"S. cerevisiae deletion strains, locus YLR357W, strain rsc2, stronger effect = lower value",1.02
same,normalized growth,"S. cerevisiae deletion strains, locus YLR370C, strain arc18, stronger effect = lower value",0.95
same,normalized growth,"S. cerevisiae deletion strains, locus YLR371W, strain rom2, stronger effect = lower value",1
same,normalized growth,"S. cerevisiae deletion strains, locus YLR384C, strain iki3, stronger effect = lower value",0.954
same,normalized growth,"S. cerevisiae deletion strains, locus YLR418C, strain cdc73, stronger effect = lower value",1.02
same,normalized growth,"S. cerevisiae deletion strains, locus YML016C, strain PPZ1, stronger effect = lower value",0.995
same,normalized growth,"S. cerevisiae deletion strains, locus YML032C, strain rad52, stronger effect = lower value",1.02
same,normalized growth,"S. cerevisiae deletion strains, locus YML120C, strain ndi1, stronger effect = lower value",0.95
same,normalized growth,"S. cerevisiae deletion strains, locus YML124C, strain tub3, stronger effect = lower value",0.992
same,normalized growth,"S. cerevisiae deletion strains, locus YMR058W, strain fet3, stronger effect = lower value",0.944
same,normalized growth,"S. cerevisiae deletion strains, locus YMR078C, strain ctf18, stronger effect = lower value",1
same,normalized growth,"S. cerevisiae deletion strains, locus YMR125W, strain sto1, stronger effect = lower value",0.948
same,normalized growth,"S. cerevisiae deletion strains, locus YMR129W, stronger effect = lower value",0.932
same,normalized growth,"S. cerevisiae deletion strains, locus YMR205C, strain PFK2, stronger effect = lower value",0.906
same,normalized growth,"S. cerevisiae deletion strains, locus YMR223W, strain ubp8, stronger effect = lower value",1.01
same,normalized growth,"S. cerevisiae deletion strains, locus YMR231W, strain pep5, stronger effect = lower value",0.97
same,normalized growth,"S. cerevisiae deletion strains, locus YMR263W, strain SAP30, stronger effect = lower value",0.989
same,normalized growth,"S. cerevisiae deletion strains, locus YMR307W, strain GAS1, stronger effect = lower value",0.963
same,normalized growth,"S. cerevisiae deletion strains, locus YNL067W, strain RPL9B, stronger effect = lower value",1.01
same,normalized growth,"S. cerevisiae deletion strains, locus YNL071W, strain lat1, stronger effect = lower value",0.689 (active)
same,normalized growth,"S. cerevisiae deletion strains, locus YNL128W, strain TEP1, stronger effect = lower value",1.01
same,normalized growth,"S. cerevisiae deletion strains, locus YNL153C, strain GIM3, stronger effect = lower value",1.01
same,normalized growth,"S. cerevisiae deletion strains, locus YNL183C, strain NPR1, stronger effect = lower value",0.0218 (active)
same,normalized growth,"S. cerevisiae deletion strains, locus YNL209W, strain ssb2, stronger effect = lower value",0.966
same,normalized growth,"S. cerevisiae deletion strains, locus YNL233W, strain BNI4, stronger effect = lower value",1.01
same,normalized growth,"S. cerevisiae deletion strains, locus YNL248C, strain rpa49, stronger effect = lower value",0.887
same,normalized growth,"S. cerevisiae deletion strains, locus YNL250W, strain rad50, stronger effect = lower value",0.994
same,normalized growth,"S. cerevisiae deletion strains, locus YNL271C, strain bni1, stronger effect = lower value",0.979
same,normalized growth,"S. cerevisiae deletion strains, locus YNL298W, strain CLA4, stronger effect = lower value",0.981
same,normalized growth,"S. cerevisiae deletion strains, locus YNL307C, strain MCK1, stronger effect = lower value",0.997
same,normalized growth,"S. cerevisiae deletion strains, locus YNL322C, strain KRE1 (second series), stronger effect = lower value",0.932
same,normalized growth,"S. cerevisiae deletion strains, locus YNL322C, strain KRE1, stronger effect = lower value",1
same,normalized growth,"S. cerevisiae deletion strains, locus YNR049C, strain mso1, stronger effect = lower value",0.925
same,normalized growth,"S. cerevisiae deletion strains, locus YNR052C, strain pop2, stronger effect = lower value",0.998
same,normalized growth,"S. cerevisiae deletion strains, locus YOL006C, strain TOP1, stronger effect = lower value",1.01
same,normalized growth,"S. cerevisiae deletion strains, locus YOL012C, strain htz1",1.15
same,normalized growth,"S. cerevisiae deletion strains, locus YOL147C, strain pex11, stronger effect = lower value",0.999
same,normalized growth,"S. cerevisiae deletion strains, locus YOR001W, strain rrp6, stronger effect = lower value",1
same,normalized growth,"S. cerevisiae deletion strains, locus YOR061W, strain CKA2, stronger effect = lower value",0.997
same,normalized growth,"S. cerevisiae deletion strains, locus YOR069W, strain VPS5, stronger effect = lower value",0.999
same,normalized growth,"S. cerevisiae deletion strains, locus YOR070C, strain gyp1, stronger effect = lower value",0.917 (active)
same,normalized growth,"S. cerevisiae deletion strains, locus YOR080W, strain dia2, stronger effect = lower value",0.95
same,normalized growth,"S. cerevisiae deletion strains, locus YOR083W, strain WHI5, stronger effect = lower value",0.949
same,normalized growth,"S. cerevisiae deletion strains, locus YOR106W, strain vam3, stronger effect = lower value",0.943
same,normalized growth,"S. cerevisiae deletion strains, locus YOR136W, strain idh2, stronger effect = lower value",1.02
same,normalized growth,"S. cerevisiae deletion strains, locus YOR144C, strain elg1, stronger effect = lower value",0.985
same,normalized growth,"S. cerevisiae deletion strains, locus YOR184W, strain ser1, stronger effect = lower value",1.01
same,normalized growth,"S. cerevisiae deletion strains, locus YOR231W, strain MKK1, stronger effect = lower value",0.113 (active)
same,normalized growth,"S. cerevisiae deletion strains, locus YOR265W, strain rbl2, stronger effect = lower value",0.951
same,normalized growth,"S. cerevisiae deletion strains, locus YOR270C, strain vph1, stronger effect = lower value",0.784
same,normalized growth,"S. cerevisiae deletion strains, locus YOR290C, strain snf2, stronger effect = lower value",0.92
same,normalized growth,"S. cerevisiae deletion strains, locus YOR316C, strain cot1, stronger effect = lower value",0.999
same,normalized growth,"S. cerevisiae deletion strains, locus YPL051W, strain arl3, stronger effect = lower value",0.925
same,normalized growth,"S. cerevisiae deletion strains, locus YPL055C, strain LGE1, stronger effect = lower value",1.04
same,normalized growth,"S. cerevisiae deletion strains, locus YPL078C, strain atp4, stronger effect = lower value",0.974
same,normalized growth,"S. cerevisiae deletion strains, locus YPL106C, strain sse1, stronger effect = lower value",0.951
same,normalized growth,"S. cerevisiae deletion strains, locus YPL240C, strain hsp82, stronger effect = lower value",0.939
same,normalized growth,"S. cerevisiae deletion strains, locus YPL241C, strain CIN2, stronger effect = lower value",0.975
same,normalized growth,"S. cerevisiae deletion strains, locus YPL256C, strain CLN2, stronger effect = lower value",0.126 (active)
same,normalized growth,"S. cerevisiae deletion strains, locus YPR119W, strain clb2, stronger effect = lower value",0.988
same,normalized growth,"S. cerevisiae deletion strains, locus YPR141C, strain kar3, stronger effect = lower value",0.988
same,normalized growth,"S. cerevisiae deletion strains, locus YPR163C, strain tif3, stronger effect = lower value",1.01
same,normalized growth,"S. cerevisiae deletion strains, locus YPR167C, strain met16, stronger effect = lower value",1
same,normalized growth,"S. cerevisiae deletion strains, strain wtn01, stronger effect = lower value",1
same,normalized growth,"S. cerevisiae strains, strain wild type, stronger effect = lower value",0.999
